PubChem BioAssay (Tox21)
Where a structure was tested more than once in an assay, its records may differ in their call. Activity calls are given as the source filed them. Where a call stands in place of a potency, no number is given. Unless noted, the call rests on the fitted dose curve; in most records, active means well fitted curve in the direction sought with a large enough effect in the repeat runs; inconclusive means weak or mixed curves; inactive means no such curve, though single readings can be large; an effect the other way counts as inactive or inconclusive.

Experiments:
[1] = qHTS assay to identify small molecule antagonists of the thyroid receptor (TR) signaling pathway - cell viability counter screen (AID 743064); further: nearly all actives have a fitted effect of over 50% in size
In short: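 In-well cytotoxicity read by CellTiter-Fluor (30 min, 37 C) following 23.5 h exposure of GH3 cells bearing a TRE-luciferase sensor. Compounds were added alongside 1 nM (final) T3 to drive TR transactivation.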

[2] = qHTS assay to identify small molecule antagonists of the thyroid receptor (TR) signaling pathway (AID 743065); further: series mostly up to about 70 µM; nearly all actives have a fitted effect of over 55% in size
In short: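 Antagonism measured as loss of luciferase signal in GH3 cells stably carrying a TRE-luciferase reporter, co-treated with compound and T3 (1 nM final) for 23.5 h at 37 C. Viability was read in the same well by CellTiter-Fluor.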

[3] = system: thyroid hormone receptor (rat, GH3 cells); assay: qHTS assay to identify small molecule agonists of the thyroid receptor (TR) signaling pathway (AID 743066; calls by dose curve)
[4] = qHTS assay to identify small molecule antagonists of the estrogen receptor alpha (ER-alpha) signaling pathway - cell viability counter screen (AID 743074; calls by dose curve;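 further: HEK293 cells carrying ER-alpha-UAS-bla reporter stimulated with 17beta-estradiol; nearly all actives have a fitted effect of over 45% in size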)
[5] = target: Estrogen receptor (Homo sapiens) (UniProt P03372); assay: qHTS assay to identify small molecule agonists of the estrogen receptor alpha (ER-alpha) signaling pathway (AID 743075; calls by dose curve;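 further: HEK293 GripTite cells with ER-alpha and UAS-driven beta-lactamase reporter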; further: potency means the concentration at half of the fitted maximal effect)
Estrogen receptor (Homo sapiens), sequence (P03372 whole entry, looked up): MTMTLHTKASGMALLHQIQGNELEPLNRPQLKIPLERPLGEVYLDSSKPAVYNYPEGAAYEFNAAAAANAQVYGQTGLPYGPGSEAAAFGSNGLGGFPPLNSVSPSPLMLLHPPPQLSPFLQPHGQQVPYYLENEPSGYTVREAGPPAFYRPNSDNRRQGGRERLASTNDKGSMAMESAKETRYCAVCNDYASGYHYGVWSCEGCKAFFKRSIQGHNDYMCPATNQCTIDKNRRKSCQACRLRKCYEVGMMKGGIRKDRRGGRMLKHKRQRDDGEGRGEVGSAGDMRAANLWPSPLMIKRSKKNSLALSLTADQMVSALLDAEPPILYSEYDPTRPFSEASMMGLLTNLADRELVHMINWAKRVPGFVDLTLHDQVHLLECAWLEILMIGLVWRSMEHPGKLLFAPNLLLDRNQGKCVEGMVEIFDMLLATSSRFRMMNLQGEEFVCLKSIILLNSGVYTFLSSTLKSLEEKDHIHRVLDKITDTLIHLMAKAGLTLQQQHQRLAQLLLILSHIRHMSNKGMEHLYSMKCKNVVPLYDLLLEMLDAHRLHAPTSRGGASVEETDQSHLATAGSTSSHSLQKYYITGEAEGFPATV

[6] = target: Estrogen receptor (Homo sapiens) (UniProt P03372); assay: qHTS assay to identify small molecule agonists of the estrogen receptor alpha (ER-alpha) signaling pathway using the BG1 cell line (AID 743079); further: nearly all actives have a fitted effect of over 20% in size; further: potency means the concentration at half of the fitted maximal effect
[7] = qHTS assay to identify small molecule antagonists of the estrogen receptor alpha (ER-alpha) signaling pathway using the BG1 cell line (AID 743080; calls by dose curve;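 further: BG1 cells stimulated with 17beta-estradiol alongside compound; series mostly up to about 70 µM; nearly all actives have a fitted effect of over 25% in size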)
In short: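 Luciferase inhibition measured with ONE-Glo after 30 min at RT in BG1Luc4E2 cells given test compounds and 17beta-estradiol for 21.5 h at 37 C; CellTiter-Fluor viability read in the same wells beforehand.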

[8] = qHTS assay to identify small molecule antagonists of the estrogen receptor alpha (ER-alpha) signaling pathway using the BG1 cell line - cell viability counter screen (AID 743081);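 further: compound given together with 17beta-estradiol as the ER stimulus; series mostly up to about 70 µM; nearly all actives have a fitted effect of over 45% in size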
Aromatase (Homo sapiens) = Aromatase (Homo sapiens) (UniProt P11511); assay: qHTS assay to identify aromatase inhibitors (AID 743083); further: series mostly up to about 70 µM; nearly all actives have a fitted effect of over 55% in size
Aromatase (Homo sapiens), sequence (P11511 whole entry, looked up): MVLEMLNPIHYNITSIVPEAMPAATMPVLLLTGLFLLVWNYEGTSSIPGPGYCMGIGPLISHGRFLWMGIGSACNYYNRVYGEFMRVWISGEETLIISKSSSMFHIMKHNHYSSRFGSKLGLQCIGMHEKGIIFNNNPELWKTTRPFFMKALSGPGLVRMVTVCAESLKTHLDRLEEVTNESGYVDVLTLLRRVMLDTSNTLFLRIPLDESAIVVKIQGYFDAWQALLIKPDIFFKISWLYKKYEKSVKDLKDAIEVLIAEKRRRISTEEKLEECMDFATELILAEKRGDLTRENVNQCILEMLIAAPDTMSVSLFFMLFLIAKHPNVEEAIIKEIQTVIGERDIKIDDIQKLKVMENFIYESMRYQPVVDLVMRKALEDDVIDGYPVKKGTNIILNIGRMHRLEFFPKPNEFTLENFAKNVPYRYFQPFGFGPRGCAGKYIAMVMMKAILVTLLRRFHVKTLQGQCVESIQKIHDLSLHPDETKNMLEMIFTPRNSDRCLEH

[9] = qHTS assay to identify aromatase inhibitors - cell viability counter screen (AID 743084);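 further: cells stimulated with testosterone during compound exposure; nearly all actives have a fitted effect of over 55% in size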
[10] = qHTS assay to identify small molecule that activate the aryl hydrocarbon receptor (AhR) signaling pathway - cell viability counter screen (AID 743086);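 further: HepG2 liver cells carrying the AhR DRE luciferase reporter; series mostly up to about 70 µM; nearly all actives have a fitted effect of over 45% in size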
In short: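 Cytotoxicity counter screen: CellTiter-Fluor signal (30 min, 37 C) in 4000 HepG2 cells/well carrying the DRE-luciferase reporter, following 24 h compound exposure at 37 C.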

[11] = target: Peroxisome proliferator-activated receptor gamma (Homo sapiens) (UniProt P37231); assay: qHTS assay to identify small molecule agonists of the peroxisome proliferator-activated receptor gamma (PPARg) signaling pathway (AID 743094; active means well fitted activation curve with a large enough effect in the signal ratio in the repeat runs, not every such curve was filed as active; inconclusive means weak or mixed curves, or effect the other way; inactive means no such curve, though single readings can be large or run the other way; the % refers to the signal ratio)
Peroxisome proliferator-activated receptor gamma (Homo sapiens), sequence (P37231 whole entry, looked up): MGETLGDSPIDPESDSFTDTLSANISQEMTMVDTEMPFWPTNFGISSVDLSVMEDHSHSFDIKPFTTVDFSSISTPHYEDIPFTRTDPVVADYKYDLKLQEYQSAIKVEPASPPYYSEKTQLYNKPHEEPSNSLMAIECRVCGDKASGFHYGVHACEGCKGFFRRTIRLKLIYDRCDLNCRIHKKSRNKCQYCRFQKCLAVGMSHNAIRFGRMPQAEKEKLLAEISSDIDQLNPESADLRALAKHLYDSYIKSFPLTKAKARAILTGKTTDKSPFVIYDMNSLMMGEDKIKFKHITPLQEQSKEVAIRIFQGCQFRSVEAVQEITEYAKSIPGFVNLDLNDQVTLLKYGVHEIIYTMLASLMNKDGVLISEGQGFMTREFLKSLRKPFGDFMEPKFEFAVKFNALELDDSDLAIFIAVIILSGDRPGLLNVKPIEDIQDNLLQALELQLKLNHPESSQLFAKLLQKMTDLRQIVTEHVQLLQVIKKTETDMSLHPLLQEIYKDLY
In short: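 Quantitative HTS agonist mode: stable HEK293H line with UAS-beta-lactamase reporter under PPARg control, 17 h compound exposure at 37C, fluorescence after 1 h FRET substrate loading at room temperature.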

[12] = qHTS assay to identify small molecule antagonists of the peroxisome proliferator-activated receptor gamma (PPARg) signaling pathway - cell viability counter screen (AID 743194); further: nearly all actives have a fitted effect of over 55% in size
In short: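 Viability was measured as CellTiter-Glo luminescence in GeneBLAzer PPARg UAS-bla HEK293H cells. These cells had been exposed 17 h at 37 C to compounds together with rosiglitazone at 50 nM final, with the beta-lactamase readout taken in the same wells.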

[13] = qHTS assay for small molecule agonists of the antioxidant response element (ARE) signaling pathway (AID 743202; active means well fitted activation curve with a large enough effect in the signal ratio in the repeat runs, not every such curve was filed as active; inconclusive means weak or mixed curves, or effect the other way; inactive means no such curve, though single readings can be large or run the other way; the % refers to the signal ratio)
In short: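 Quantitative high-throughput format in HepG2 cells bearing an integrated ARE-beta-lactamase reporter. Compound exposure lasted 16 h at 37 C, and fluorescence was read 2 h after adding LiveBLAzer B/G substrate at room temperature.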

[14] = qHTS assay for small molecule agonists of the antioxidant response element (ARE) signaling pathway - cell viability counter screen (AID 743203; calls by dose curve; further: nearly all actives have a fitted effect of over 55% in size)
In short: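 Seeded at 2,000 cells/well, ARE-bla HepG2 cells were incubated 5 hrs before compound addition. After 16 hrs of treatment at 37C with 5% CO2, CellTiter-Glo reagent was added and luminescence read 30 min later.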

[15] = qHTS assay for small molecule activators of the heat shock response signaling pathway - cell viability counter screen (AID 743209); further: nearly all actives have a fitted effect of over 50% in size
In short: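 First, HSE-bla HeLa cells were seeded at 1500 cells/well and kept overnight at 37 C. Next, compounds were pinned in and incubated 5 h. After the FRET substrate step, CellTiter-Glo was added and luminescence read 30 min later.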

[16] = qHTS assay for small molecule activators of the heat shock response signaling pathway (AID 743210; active means well fitted activation curve with a large enough effect in the signal ratio in the repeat runs, with a control signal flat, not every such curve was filed as active; inconclusive means weak or mixed curves; the % refers to the signal ratio;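 further: HeLa cells with beta-lactamase reporter driven by heat shock elements; series mostly up to about 63 µM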)
In short: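 HeLa HSE-bla cells, overnight plating; cpd in DMSO 5 h, 37 C; LiveBLAzer B/G FRET substrate 2.5 h RT; fluorescence intensity read.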

[17] = target: Estrogen receptor (Homo sapiens) (UniProt P03372); assay: qHTS assay to identify small molecule antagonists of the estrogen receptor alpha (ER-alpha) signaling pathway (AID 743069; active means well fitted curve in the direction sought with a large enough effect in the signal ratio in the repeat runs, not every such curve was filed as active; inconclusive means weak or mixed curves, or effect the other way; inactive means no such curve, though single readings can be large or run the other way; the % refers to the signal ratio)
In short: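 ER-alpha-UAS-bla GripTite HEK293 line; 2% charcoal-stripped FBS overnight; plated, 4 hr 37C/5% CO2; cpd in DMSO + 17beta-estradiol, 18 hr 37C; LiveBLAzer B/G FRET substrate 2 hr RT; fluorescence intensity.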

[18] = target: Aryl hydrocarbon receptor (Homo sapiens) (UniProt P35869); assay: qHTS assay to identify small molecule that activate the aryl hydrocarbon receptor (AhR) signaling pathway (AID 743085);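 further: HG2L7.5c1 human HepG2 liver cells with stably integrated DRE-driven firefly reporter; series mostly up to about 70 µM; nearly all actives have a fitted effect of over 15% in size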
Aryl hydrocarbon receptor (Homo sapiens), sequence (P35869 whole entry, looked up): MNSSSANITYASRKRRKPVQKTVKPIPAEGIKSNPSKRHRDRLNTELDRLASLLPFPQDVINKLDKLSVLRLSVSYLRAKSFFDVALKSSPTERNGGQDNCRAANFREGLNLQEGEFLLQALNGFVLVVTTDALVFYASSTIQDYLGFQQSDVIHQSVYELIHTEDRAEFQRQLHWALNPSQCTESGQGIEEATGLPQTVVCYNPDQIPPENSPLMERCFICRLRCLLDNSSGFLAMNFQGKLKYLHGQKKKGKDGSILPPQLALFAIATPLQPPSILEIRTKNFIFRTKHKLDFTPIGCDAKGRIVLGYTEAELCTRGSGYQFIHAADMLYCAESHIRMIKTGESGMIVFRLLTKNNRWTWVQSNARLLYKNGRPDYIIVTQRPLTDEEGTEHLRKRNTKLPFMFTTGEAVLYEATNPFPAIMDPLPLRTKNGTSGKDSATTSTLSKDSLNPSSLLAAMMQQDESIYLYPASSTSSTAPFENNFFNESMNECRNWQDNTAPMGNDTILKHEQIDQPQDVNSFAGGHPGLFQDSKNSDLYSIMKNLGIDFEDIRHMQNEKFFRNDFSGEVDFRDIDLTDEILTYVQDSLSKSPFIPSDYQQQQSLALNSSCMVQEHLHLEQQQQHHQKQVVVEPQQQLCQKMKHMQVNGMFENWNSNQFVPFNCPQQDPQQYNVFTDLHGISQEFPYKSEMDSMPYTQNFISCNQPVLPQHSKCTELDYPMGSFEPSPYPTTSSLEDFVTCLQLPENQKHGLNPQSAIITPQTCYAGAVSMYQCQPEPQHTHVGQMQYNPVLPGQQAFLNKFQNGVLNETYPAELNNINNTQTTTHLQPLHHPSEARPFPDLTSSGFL
In short: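 Luminescence (ONE-Glo) from a dioxin-responsive-element luciferase reporter in HG2L7.5c1 HepG2 cells after 24 hr compound exposure at 37C; viability measured by CellTiter-Fluor fluorescence beforehand.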

[19] = target: Peroxisome proliferator-activated receptor gamma (Homo sapiens) (UniProt P37231); assay: qHTS assay to identify small molecule antagonists of the peroxisome proliferator-activated receptor gamma (PPARg) signaling pathway (AID 743191; calls by dose curve; further: series mostly up to about 63 µM; nearly all actives have a fitted effect of over 30% in size)
In short: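 Beta-lactamase reporter under UAS control in HEK293H PPARg-bla cells; compound treatment 17 h at 37C. Read-out: fluorescence intensity after 1 h room-temperature incubation with LiveBLAzer B/G FRET substrate.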

Row | SMILES | Potency [1] | Potency [2] | outcome [3] | outcome [4] | Potency [5] | Potency [6] | outcome [7] | Potency [8] | Potency (Aromatase (Homo sapiens)) | Potency [9] | Potency [10] | outcome [11] | outcome [12] | Potency [13] | Potency [14] | outcome [15] | outcome [16] | Potency [17] | Potency [18] | outcome [19]
1 | CC(=O)c1ccc(O)cc1 | inactive | inactive | inactive | inactive | inactive | inactive | inactive | inactive | inactive | inactive | inactive | inactive | inactive | inactive | inactive | inactive | inactive | – | – | –
2 | C=CCCCCCCCCC(=O)O | inactive | inactive | inactive | inactive | inactive | inactive | inactive | inactive | inactive | inactive | inactive | inactive | – | inactive | inactive | inactive | inactive | inactive | – | –
3 | CN(C)c1ccc(O)c2c1C[C@H]1C[C@H]3[C@H](N(C)C)C(=O)C(C(N)=O)=C(O)[C@@]3(O)C(=O)C1=C2O | inactive | inactive | inactive | inactive | inactive | inactive | inactive | inactive | inactive | inactive | inactive | – | inactive | inactive | inactive | inactive | inactive | inactive | – | –
4 | NCCCCCCN | inactive | inactive | inactive | inactive | – | – | – | inactive | inactive | inactive | inactive | inactive | inactive | inactive | inactive | inactive | inactive | – | inactive | inactive
5 | CC(C)=CCl | inactive | inactive | inactive | – | 49.6 µM [inconclusive] (active) and inactive | 17.4 µM (active) and inactive | inactive | inactive | inactive | inactive | inactive | – | – | inactive | inactive | inactive | inactive | inactive | – | –
6 | C=C(C)CNCC | inactive | inactive | inactive | inactive | – | – | – | inactive | inactive | inactive | inactive | inactive | – | inactive | inactive | inactive | inactive | – | inactive | inactive
7 | CCCCCCO | inactive | inactive | inactive | inactive | inactive | – | inactive | inactive | inactive | inactive | inactive | inactive | inactive | inactive | inactive | inactive | inactive | inactive | – | inactive
8 | CC(C)(Oc1ccc(CCNC(=O)c2ccc(Cl)cc2)cc1)C(=O)O | inactive | inactive | inactive | inactive | inactive | inactive | inactive | inactive | inactive | inactive | inactive | – | inactive | inactive | inactive | inactive | inactive | inactive | – | inactive
9 | NC(=S)NNC(N)=S | inactive | inactive | inactive | inactive | – | – | – | inactive | inactive | inactive | inactive | inactive | – | inactive | inactive | inactive | inactive | – | inactive | inactive
10 | O=[N+]([O-])c1ccc2nc[nH]c2c1 | inactive | inactive | inactive | – | inactive | inactive | inactive | inactive | inactive | inactive | inactive | inactive | inactive | – | inactive | inactive | inactive | inactive | – | –
11 | CCOCCOCCOCCO | inactive | inactive | inactive | inactive | – | – | – | inactive | inactive | inactive | inactive | inactive | inactive | inactive | inactive | inactive | inactive | – | inactive | –
12 | Cc1ccc2ncccc2c1 | inactive | inactive | inactive | inactive | inactive | inactive | inactive | inactive | inactive | inactive | inactive | inactive | – | inactive | inactive | inactive | inactive | inactive | – | –
13 | CCO[Si](CCC#N)(OCC)OCC | inactive | inactive | inactive | inactive | inactive | inactive | inactive | inactive | inactive | inactive | inactive | inactive | inactive | inactive | inactive | inactive | inactive | inactive | – | –
14 | CC(=O)OCc1ccccc1 | inactive | inactive | inactive | inactive | inactive | inactive | inactive | inactive | inactive | inactive | inactive | inactive | – | inactive | inactive | inactive | inactive | inactive | – | –
15 | O=C(O)c1ccc(C(=O)O)c(C(=O)O)c1 | inactive | inactive | inactive | – | inactive | inactive | inactive | inactive | inactive | inactive | inactive | inactive | inactive | inactive | inactive | inactive | inactive | inactive | inactive | inactive
16 | COc1ccccc1OCC(O)CO (configuration not stated) | inactive | inactive | inactive | inactive | – | – | – | inactive | inactive | inactive | inactive | inactive | inactive | inactive | inactive | inactive | – | – | inactive | –
17 | CC(C)(C)c1cc(Cc2cc(C(C)(C)C)c(O)c(C(C)(C)C)c2)cc(C(C)(C)C)c1O | inactive | inactive | inactive | inactive | inactive | inactive | inactive | inactive | inactive | inactive | inactive | inactive | inactive | inactive | inactive | inactive | inactive | inactive | – | –
